Data on 25 compounds can be found in PubChem BioAssay AID463173 (ICCB-Longwood Screening Facility, Harvard Medical School, 2010).

Out of some 52,000 compounds screened, about 4,300 (8.3%) were called active. For the sample, actives were picked, then their nearest neighbours and some compounds at random. Values without a mark were called inactive. Cut-off read from the data, not from the text of the source: active = survival mostly below about 52% (no sharp cut-off); inactive = mostly above about 56%.

The subject of this experiment is DeltatarO mutant. The experiment in a line: S. aureus survival, RN4220 and DeltatarO strains – OD600, teichoic acid synthesis inhibitors, primary screen (AID 463173). The following applies: S. aureus RN4220 wild type/DeltatarO growth, OD600, 18 h, stronger effect = lower value, screened at 18.75 µg/mL (by protocol).
Consider `Cc1ccc(CN(Cc2ccco2)c2cnc(S(C)(=O)=O)nc2C(=O)Nc2ccccc2Br)o1`, for which the survival was 44%.
For `O=C(NC1CCCC1)c1ccc2c(c1)N(Cc1ccccc1)C(=O)c1ccccc1S2`, the survival was 105%.
With `CCOc1ccc(NC(=O)Cn2c(=O)n(CCCCC(=O)NCc3ccc4c(c3)OCO4)c(=O)c3ccccc32)cc1`, the survival was 85%.
As for `COc1ccc(/C=C(/C#N)c2nc(-c3cc4ccccc4oc3=O)cs2)cc1`, the survival was 78%.
For `CCOC(=O)c1scc(-c2ccccc2)c1S(=O)(=O)Nc1cc(OC)cc(OC)c1`, the survival was 89%.
For `COc1ccc(CCNC(=O)Cn2c(=O)c3sccc3n(CC(=O)Nc3cccc(C(F)(F)F)c3)c2=O)cc1OC`, the survival was 82%.
With `CCOC(=O)c1c(NC(=O)C(C)Oc2ccc(Cl)c(C)c2)sc2c1CCCC2` (stereo not given), the survival is 42% (active).
The figure for `Cc1ccc(S(=O)(=O)c2nc(-c3ccc(F)cc3)oc2SCC(=O)c2ccccc2)cc1` is 47% (active); for `CC(C)CN(c1ccccc1)S(=O)(=O)c1nnc(NC(=O)c2ccco2)s1` it is 31% (active).
As for `Cc1ccc2ncc(C(=O)N3CCN(c4ccccc4F)CC3)c(=O)n2c1`, the survival was 102%.
As to `CC(=O)c1ccc(N2CCN(S(=O)(=O)c3ccc4c(c3)C(C)(C)C(=O)N4)CC2)cc1`, the survival is 64%.
Then `CCc1cc(C=Nc2ccccc2)c(O)s1`, with 98%; and `Cc1ccc(N2CC(c3nnc(Cc4ccc(F)cc4)o3)CC2=O)cc1` (stereo not given), with 24% (active); and `O=C(NCCN1CCCCC1)Nc1c[nH]c2c(Cl)cccc2c1=O`, with 102%.
Turning to `CC(=O)Nc1nonc1-c1nnc(SCc2ccc(F)cc2Cl)n1C`, the survival was 45%.
For the compound `CCOc1ccc(NC(=O)c2c(NC(=O)Cc3ccccc3)sc3c2CCC(C)C3)cc1` (stereo not given), the survival is 46%.
Then `CCOC(=O)c1c(C)n(-c2ccccc2)c2ccc(OC(=O)c3ccccc3)cc12`, with 3% (active); and `Cc1onc(-c2c(F)cccc2Cl)c1C(=O)Nc1ccc(OC(C)C)cc1`, with 62%; and `CC(=O)N1CCC2(CC1)OC(=O)C(C)=C2C(=O)Nc1cccc(Cl)c1C`, with 70%.
For `Cc1ccc(-n2c3nc(=O)n(C)c(=O)c-3cc3ccccc32)c(C)c1`, the survival was 99%.
Then `Cc1cc(C)c2nc(NC(=O)c3ccc(S(=O)(=O)N4CCCC4)cc3)sc2c1`, with 102%.
Then `COc1cc(S(=O)(=O)N2CCN(C)CC2)c(C)cc1C`, with 78%.
With `Cc1nnc(N2CCN(c3cccc(C(F)(F)F)c3)CC2)c2c1nnn2Cc1ccccc1`, the survival is 80%.
In the case of `COc1ccccc1C(=O)N(c1ccc(C)cc1)S(=O)(=O)c1ccc(Cl)cc1`, the survival was 74%.
The figure for `COCCn1c(C)cc(O)c(C(c2ccccc2)N2CCN(C)CC2)c1=O` (stereo not given) is 95%.
